Out of some 48,000 compounds screened, about 13,000 (27%) showed an effect of 50% or more. The list shows a part of the results.
Tested on: Wolbachia pipientis
Assay: Anti-Wolbachia Cell-Based Screen
Type: functional
Design: scale not given: in the data most compounds retested in dose-response had high values
Conditions: 5 µM

Compound | Percent Effect
CC(=O)N(C)C1CCN(C(=O)c2cccc3c2ccn3C)CC1 | 129.7%
CCc1[nH]c2c(CNc3nc(C)cc(NC)n3)cc(C)cc2c1C | -10.73%
CCc1nc(C2CCCN2CC(=O)Nc2sc(C)c(C)c2C)no1 (stereo not drawn) | -4.711%
O=C(CSCC1CC1)N1CCCC(c2nccn2Cc2ccccn2)C1 (stereo not drawn) | -4.276%
CC(C)CN1CCCn2nc(CNC(=O)OCc3ccccc3)cc2C1 | 17.53%
CC(C)(C)C(NC(=O)CCCS(C)(=O)=O)c1ccc(F)cc1F (stereo not drawn) | 6.458%
CC(=O)N1CCCN(Cc2nnc(C(C)(C)C)o2)CC1 | -4.735%
Cc1nn(C)cc1-c1ccnc(N2CCN(c3cnccn3)CC2)n1 | 17.52%
CNC(=O)C1(Cc2cc(C(C)C)no2)CCN(Cc2ccccn2)C1 (stereo not drawn) | 108.3%
CCNC(=O)[C@@H]1C[C@H](N)CN1C(=O)CCc1ccccc1Cl | -6.305%
CN1CCOC(c2cncc(CCC(N)=O)n2)C1 (stereo not drawn) | 120.9%
CN(C)C(=O)CNC(=O)c1ccc2ccc(N(C)CC3CC3)n2c1 | 99.28%
CS(=O)(=O)N1C[C@H](C(=O)Nc2cccnc2)[C@@H]2CCO[C@@H]2C1.O=C(O)C(F)(F)F | -6.028%
COC1CCN(CCNC(=O)NC(C)c2ccc(F)c(F)c2)CC1 (stereo not drawn) | 2.95%
COc1ncnc(N(C)C)c1NC(=O)c1cscc1C | -1.164%
CCn1nnc2c1C(COCCN(C)C)CN(S(C)(=O)=O)C2.O=C(O)C(F)(F)F (stereo not drawn) | -1.029%
CN(Cc1ccsc1)C(=O)c1cccc(S(=O)(=O)NCC2CCCO2)c1 (stereo not drawn) | 104.2%
Cc1cc(C)n(-c2cccc(NC(=O)N3CCC[C@@H]3CO)c2)n1 | -12.47%
CC1CCCN(CCNC(=O)c2ccn(-c3ccc(F)cc3)n2)C1 (stereo not drawn) | 89.11%
CC(CO)NCc1csc2c1CCCC2 (stereo not drawn) | 1.325%
COC(=O)c1ccc(N2CCN(C(=O)C(C)C)C(C)C2)cc1 (stereo not drawn) | 1.031%
O=C(C1CC1)N1CCC(Oc2ccccc2Cl)CC1 | -14.42%
CC(C)(C)c1ncc(C(=O)N2CCC(N3CCSCC3)CC2)c(O)n1 | -20.12%
c1cc2nc(C3CCNCC3)nn2cc1NC1CCC1 | 109.6%
COc1cc(CN2CCCC2)ccc1Oc1ccc2c(c1)CC(CN)O2 (stereo not drawn) | -3.423%
O=C(NC1CC2(CCN(CCO)CC2)Oc2ccccc21)c1csnn1 (stereo not drawn) | -25.87%

Compound | Percent Effect
O=C(O)C(F)(F)F.O=C([C@H]1CCCO1)N1CCCC2(COCCN(c3ccccc3)C2)C1 (stereo partly drawn) | 121.5%
N#Cc1cccc(S(=O)(=O)N(CC2CCC2)c2cn[nH]c2)c1 | -4.525%
COCCc1noc(CN2CCCC(Cn3nc(C)nc3C)C2)n1 (stereo not drawn) | 0.4033%
N#Cc1ccc(OC[C@]23COC[C@H]2CN(c2ncccn2)C3)nc1 | 98.67%
CCc1nnc2n1CCN(C(=O)c1cnc(C3CC3)s1)C2 | -2.147%
CCOCC(=O)N1CCCn2c(CN3CCCCC3)nnc2C1 | 101.4%
CCN1CCCC1CNCc1cc2ccccc2[nH]c1=O (stereo not drawn) | 105.7%
CS(=O)(=O)CCN1C[C@H](NC(=O)c2cnc(O)cn2)[C@@H](C2CC2)C1 | 5.128%
COc1ccc(C)c(NC(=O)NCc2cccc(N(C)C)n2)c1 | -15.2%
O=C(CCN1C(=O)CCC1=O)Nc1ccc(Cl)cc1 | 9.29%
O=C(CCNc1ncccn1)NCc1csc(Br)c1 | 22.34%
CCSCCC(=O)NCCn1nc2ccccn2c1=O | -5.498%
NC(=O)CCCNC(=O)CCc1cc(Br)cs1 | 8.374%
O=C(O)C(F)(F)F.O=C(c1ccncc1)N1CCC2(CC1)C(=O)Nc1ccccc12 | -18.03%
CC(C)C(=O)N1CCN(S(C)(=O)=O)CC2(CC(=O)N(C)C2)C1 (stereo not drawn) | 4.406%
O=C(Nc1ccc(F)cc1)N(CCC(F)(F)F)C[C@H](O)CO | -0.3648%
CCNC(=O)[C@@H]1CCCN1C1(C(=O)NC)CCC1.Cl | 0.1969%
c1ccc(CCN2CCN(C3CCOC4(CCOCC4)C3)CC2)cc1 (stereo not drawn) | 96.21%
COc1ccnc(NC(=O)CSCc2cccnc2)c1 | 1.726%
O=C(CCNc1ncccn1)N1CCCC(n2ccnc2)C1 (stereo not drawn) | -7.544%
Cc1cc(=O)n2nc(Oc3cccc(I)c3)sc2n1 | 98.58%
CCN(CC)c1ncccc1CNCc1ccc(-c2ccn[nH]2)s1 | 103.4%
COCC(=O)N1CC[C@H]2C[C@H](c3nc(C)no3)O[C@@H]2C1 | 4.349%
CC1=C(C#N)C(=O)NC(=O)/C1=C\c1c(C)nn(-c2ccc(C)cc2)c1O | 117.9%
O=C1N[C@H]2OCCC[C@H]2[C@H](c2ccccc2C(=O)O)N1 | 55.53%
Cc1nn(C)c(C)c1C1CCCN1Cc1nnc(C2CC2)n1C (stereo not drawn) | -7.496%

Compound | Percent Effect
CN(Cc1c[nH]nc1-c1ccc(F)cc1F)Cc1nccn1C | -2.031%
COCC(=O)N1CCN(c2cc(-n3cccc3)nc(C)n2)CC1 | -19%
CC(C)=CCC/C(C)=C/CN1CCN(C)C2(CCNC(=O)CC2)C1 (stereo not drawn) | 14.94%
Cc1nccn1C1CCCN(C(=O)C2=NN(C)C(=O)CC2)C1 (stereo not drawn) | -2.156%
COc1cc(C)c(CNC(C)c2nc(C)cs2)cc1OC (stereo not drawn) | -0.3291%
O=C(c1[nH]nc(C2CC2)c1Cl)N1CCCC1 | -9.749%
CCc1nc2c(N3CCC4(CC3)CC(=O)N(CC(C)C)C4)ncnc2o1 | -4.027%
Cc1nc(N(C)CCCc2nccn2C)c2c(C)nn(C)c2n1 | -2.28%
O=C(CCC(=O)c1cccs1)NC1(C(=O)NCC2CC2)CCCC1 | 1.426%
COC(=O)c1cc2c(=O)[nH]c(=O)n(CCc3ccccc3)c2nc1C | -9.313%
COCc1ccc(C(=O)N2CCN(CCS(C)(=O)=O)CC2)cc1 | 1.51%
CS(=O)(=O)NCc1cccc(COC2CCCCC2)c1 | 112.9%
Cc1cc(CN2CCN(C(=O)NCCCc3cn[nH]c3C)CC2)on1 | -23.87%
CC(NC(=O)N(C)Cc1ccsc1)c1ccc2c(c1)OCO2 (stereo not drawn) | -7.719%
CN(Cc1cc(F)ccc1C#N)CC(C)(CO)CO | 8.99%
CCN(CC)S(=O)(=O)N1CCCC1CC(=O)c1cccs1 (stereo not drawn) | 1.947%
CCn1c(CN2CCCC2)nnc1C1CCN(Cc2ccc(C)o2)CC1 | 10.89%
Cc1cc(C(F)(F)F)nc(CNC(=O)C2CCCCCN2C)n1 (stereo not drawn) | -5.462%
CNC(=O)[C@H]1C[C@@H]2CN(S(=O)(=O)c3cccc(C)c3)C[C@@H]2N1C.O=C(O)C(F)(F)F | -8.978%
CCCc1cc(NCCn2cccn2)n2nccc2n1 | -0.5952%
Cc1cc(F)ccc1S(=O)(=O)N1C[C@@H](C)[C@@](C)(O)C1 | 6.812%
Cc1cc(CN(CC(N)=O)CC(C)C)on1 | -7.292%
CN(C)S(=O)(=O)N1CCCC(c2cccc(Cc3ccccc3F)n2)C1 (stereo not drawn) | 93.31%
Cc1ccccc1S(=O)(=O)N1CCc2c(ncnc2N(C)C)C1 | -0.5839%
CC(C)N(Cc1nccn1C)C(=O)c1cnc(O)cn1 | -3.4%
COCC1c2nnn(CC3CC3)c2CCN1C(=O)c1cccn1C (stereo not drawn) | -3.461%

Compound | Percent Effect
COCC1CC2(CCN(S(=O)(=O)C3CC3)CC2)CN1c1ncccn1.O=C(O)C(F)(F)F (stereo not drawn) | -3.839%
CCOCC(O)CN1CCN(C(=O)CC(C)C)CC1 (stereo not drawn) | -1.349%
O=C(O)c1ccc(C2CCCN(C(=O)c3ccc[nH]3)C2)cc1 (stereo not drawn) | 96.47%
CCOCC1CN(C)Cc2cnn(CC3CCCC3)c21.O=C(O)C(F)(F)F.O=C(O)C(F)(F)F (stereo not drawn) | 4.173%
CCc1nc(CN(C)C2CCN(CCc3cccs3)C2)no1 (stereo not drawn) | 104.6%
COc1ccc(Br)cc1CCC(=O)N1CCC(O)CC1 | -2.628%
O=C(O)C(F)(F)F.O=C(O)CCC(=O)N1CCN(CC2CC2)c2ncccc2C1 | -20.91%
O=C(CCc1cc(Br)cs1)NCCCn1ccnc1 | -0.5451%
CCC(C)N(Cc1cccnc1)Cc1cc2c(cc1Cl)OCO2 (stereo not drawn) | -26.91%
Cc1ccc(N2CCCC(NCc3cc(C)on3)C2)nn1 (stereo not drawn) | 114.3%
Cc1cc(=O)n(C)cc1NC(=O)Cc1cccc(F)c1 | -4.709%
Cc1ccc(S(C)(=O)=O)cc1C(=O)N1CCCC(n2cncn2)C1 (stereo not drawn) | 123.8%
COCCNC(=O)N1CCN(C(C)C(=O)NC(C)C)CC1 (stereo not drawn) | 2.251%
Nc1nccc(-c2c[nH]nc2C2CCCCC2)n1 | -15.86%
Cc1ccc(CN2CC(O)CN(C(=O)OCC(C)C)CC2=O)cc1 (stereo not drawn) | 102.7%
COc1ccccc1N1CCN(C(=O)CCCS(N)(=O)=O)C(C)C1 (stereo not drawn) | -9.849%
Cc1ccc(C)c(OC2CCN(C(=O)c3ccc(C)[nH]c3=O)CC2)c1 | -1.4%
O=C(O)C(F)(F)F.c1cnc(N2C[C@H]3CCN(CC4CC4)C[C@H]3C2)cn1 | 93.44%
Cc1csc2c(=O)n(CCSc3cnn[nH]3)cnc12 | 116%
O=C(Cc1cccnc1)N1C[C@@H]2CC[C@H](C1)N(Cc1ccccc1)C2=O | -0.7591%
Cc1cc(NC(=O)[C@H]2CCCCN2C(=O)OC(C)(C)C)no1 | 12.93%
CC1(C)CC(CC(=O)N2CC(C)(C)[C@@](C)(O)C2)CC(C)(C)N1 | -10.88%
CN(C)C(=O)COC[C@@]12CCC[C@@H]1CN(C1CCC1)C2.O=C(O)C(F)(F)F | 4.654%
CCN1CCOCC12CCN(C(=O)Cc1cccs1)CC2.O=C(O)C(F)(F)F | 0.8444%
O=C1Nc2ccccc2CN(C/C=C/c2ccccc2)C12CCNC2 (stereo not drawn) | 116.1%
